# The panel holds about 83,000 compounds, 20% with a hit somewhere; the sample as a whole holds those more often.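 Interpretation: 100, growth as untreated; towards 0, rising growth inhibition; 0, no net growth; 0 to -100, cell death. Compounds scoring below 10 were considered active.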 Values without a mark were called inactive. Calls of active or inactive are those of the source.
# Columns and labels:
# Assay in all cases: NCI-60 one-dose screen, 48 h (100 = growth as untreated, 0 = no growth, -100 = all killed)
# Conditions in all cases: 10 µM unless noted
# NCI-H23 lung = test system: NCI-H23 lung
# NCI-H322M lung = test system: NCI-H322M lung
# HOP-62 NSCLC = test system: HOP-62 NSCLC
# NCI-H460 lung = test system: NCI-H460 lung
# HOP-92 NSCLC = test system: HOP-92 NSCLC
# NCI-H522 lung = test system: NCI-H522 lung
# A549/ATCC NSCLC = test system: A549/ATCC NSCLC
# 786-0 renal = test system: 786-0 renal
# COLO 205 colon = test system: COLO 205 colon
# DU-145 prostate = test system: DU-145 prostate
SMILES,growth (NCI-H23 lung),growth (NCI-H322M lung),growth (HOP-62 NSCLC),growth (NCI-H460 lung),growth (HOP-92 NSCLC),growth (NCI-H522 lung),growth (A549/ATCC NSCLC),growth (786-0 renal),growth (COLO 205 colon),growth (DU-145 prostate)
O=C(CN1C=NC2C(N3CCOCC3)=NC=NC21)c1cccc2ccccc12 (stereo not given),103%,98.8%,99.2%,103%,90.2%,90.2%,90.1%,101%,119%,105%
COc1cc(CNC(=O)c2ccsc2Nc2ccnc(C(F)(F)F)c2)ccc1O,92.3%,95.3%,126%,102%,81.3%,87%,100%,98.1%,106%,107%
COc1cc(/C=C/C(=O)N2c3ccccc3CC2C)c(OC)c2c1OCO2 (stereo not given),90.8%,101%,119%,98.2%,97.4%,81.5%,89.1%,94.9%,125%,94.5%
O=c1[nH]nnc2c1ncn2C1OC(CO)C(O)C1O (stereo not given),63.3%,71.1%,66.7%,33.1%,35.7%,58%,49.7%,54.4%,34.4%,26.8%
Oc1c(C(Nc2ccccn2)c2cccc(Oc3ccccc3)c2)ccc2cccnc12 (stereo not given),-73.3% (active),-94.4% (active),-95.7% (active),-86.3% (active),-86.9% (active),-84.7% (active),-81.8% (active),-81.4% (active),-90.8% (active),-96% (active)
CC[C@@H](C)[C@H](NC(=O)Cn1cc(CNC(=O)[C@@H](NC(=O)OCc2ccccc2)C(C)C)nn1)C(=O)O,101%,108%,114%,110%,102%,101%,101%,106%,124%,114%
Cc1ccc(OCCCCCCNCCO)c(C)c1,19.8%,11.1%,10.1%,-20.9% (active),12.8%,-8.65% (active),5.92% (active),11.3%,1.75% (active),21.5%
CSc1nc2c(c(=O)n1C)N=C1c3ccccc3C(=O)C1C(c1ccccc1)N2 (stereo not given),85%,95.1%,76.9%,76.2%,28.7%,103%,81.6%,91.9%,73.5%,81.9%
COc1ccc(-c2cn[nH]c2-c2cc(OC)c(OC)c(OC)c2)cc1OCc1ccccc1,33.2%,49.1%,27.7%,12.2%,31.4%,-19.7% (active),37.7%,21.5%,104%,65.2%
COc1cc(C(=O)O/N=C(\N)Cc2cccc3ccccc23)cc(OC)c1OC,80.7%,18.1%,27.6%,-47.9% (active),-7.36% (active),-10.9% (active),12.2%,45.9%,-92.6% (active),47.5%
Nc1ccn(C2O[C@H](CO)[C@@H](O)[C@H]2O)c(=O)n1 (stereo not given in full),71.8%,114%,65%,59.8%,73.2%,71.2%,46.6%,95.2%,110%,94.4%
O=C(CCc1nnc2sc(COc3ccccc3)nn12)c1nc2ncccc2[nH]1,85.4%,91.9%,90.7%,93.3%,93.6%,79.4%,107%,108%,107%,106%
CC1(C)CC2(C)OC2C2(C1)N=NC(=Nc1ccccc1)O2 (stereo not given),88.9%,103%,60.9%,79.5%,87.6%,15.1%,54.1%,36.3%,73%,67.2%
CC/C=C\C[C@H](O)C/C=C1/C(=O)C=C[C@@H]1C/C=C\CCCC(=O)OCCS(=O)(=O)c1ccccc1,59%,71.2%,22.1%,42%,110%,-7.61% (active),78.1%,60%,43.6%,47.7%

# From PubChem BioAssay (NCI)
